Assay outcomes (PubChem BioAssay)
Six1-Eya2 blk – inhibitors of human Six1/Eya2 interaction; 360,000 tested, 0.56% active; Q15475+O00167; AlphaScreen GST-Six1/His-Eya2 binding, biochemical; hits give low values; activity change, % (concentration not given with the values); in the data active = activity change below about -65%; inconclusive = mostly about -30% to -63%
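Homogeneous AlphaScreen proximity assay pairing GST-Six1 with His-tagged Eya2 (added as 5X mix: 250 nM and 500 nM) in 50 mM Tris pH 8.0, 300 mM NaCl, 1 mM TCEP. Glutathione donor and nickel acceptor beads; 1 h, 37 °C, dark.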
CtBP-E1A inh – inhibitors of CtBP/E1A interaction; 340,000 tested, 0.49% active; activity change, % (concentration not given with the values); AlphaScreen GST-E1A/His-CtBP binding, 1536-well; hits give low values; in the data active = activity change below about -65%; inconclusive = mostly about -30% to -63%
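AlphaScreen with 125 nM GST-E1A and 125 nM His-CtBP (5X stocks) in Tris pH 8.0, 300 mM NaCl, BSA, Tween 20, TCEP. Compounds preincubated 2 h at 37 deg C, then glutathione donor/nickel acceptor beads added for 1 h at 37 deg C in dark.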
BAZ2B block – blocks human BAZ2B; Potency, µM (highest dose often 114 µM), hits mostly inhibitors; 360,000 tested, 4.4% active; Q9UIF8; AID 504333; AlphaScreen BAZ2B-H3K14Ac peptide displacement; note: nearly all actives have a fitted effect of over 60% in size
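Multi-concentration screen (max 110 uM) measuring displacement of acetylated histone H3 peptide from BAZ2B by AlphaScreen, using 50 nM protein, 50 nM peptide and 10 ug/mL streptavidin donor plus Ni-chelate acceptor beads.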
JMJD2A Tudor – blocks the human JMJD2A Tudor domain; O75164; 390,000 tested, 4.4% active; Potency, µM (titrated, usually from 114 µM), actives largely listed as inhibitors; AlphaScreen JMJD2A-Tudor / H3K4me3 peptide binding; note: nearly all actives have a fitted effect of over 50% in size
HP1b chromo inh – blocks HP1-beta chromodomain binding to methylated histone tails; AlphaScreen HP1-beta / biotin-H3K9me3 peptide binding; 390,000 tested, 0.56% active; P83916; AID 540317; Potency, µM (doses to about 114 µM), hits mostly inhibitors; note: nearly all actives have a fitted effect of over 70% in size
Target sequence (P83916 whole entry, looked up): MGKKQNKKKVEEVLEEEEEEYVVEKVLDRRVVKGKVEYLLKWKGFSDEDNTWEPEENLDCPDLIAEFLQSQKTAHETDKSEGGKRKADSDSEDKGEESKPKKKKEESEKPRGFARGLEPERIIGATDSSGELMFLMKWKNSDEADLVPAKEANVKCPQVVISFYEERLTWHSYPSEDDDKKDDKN
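Compound inhibition of the preformed complex between 50 nM HP1-beta and 50 nM biotinylated H3K9me3 peptide was read by AlphaScreen. Buffer was PBS pH 7.4 with 0.01% Tween-20. Incubations ran 30 min at room temperature, with 10 ug/mL donor/acceptor beads.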
G9a block – blocks human histone lysine methyltransferase G9a; Q96KQ7; G9a H3K9 monomethylation, AlphaScreen, 2 h; Potency, µM (highest dose often 102 µM), hits mostly inhibitors; 350,000 tested, 8.8% active; note: nearly all actives have a fitted effect of over 75% in size
Target sequence (Q96KQ7 913-1193 limits assumed): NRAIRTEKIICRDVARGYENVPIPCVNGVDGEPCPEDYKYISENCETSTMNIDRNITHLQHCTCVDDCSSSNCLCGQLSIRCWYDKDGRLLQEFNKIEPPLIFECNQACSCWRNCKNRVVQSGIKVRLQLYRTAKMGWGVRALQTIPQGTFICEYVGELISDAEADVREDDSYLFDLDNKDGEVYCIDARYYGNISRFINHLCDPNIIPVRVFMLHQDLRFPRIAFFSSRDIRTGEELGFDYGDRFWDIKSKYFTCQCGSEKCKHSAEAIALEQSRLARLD
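AlphaScreen read-out: biotin-H3K9 peptide (500 nM) methylation by 20 nM enzyme with 20 uM SAM, 2 h at room temperature after 15 min compound preincubation; anti-monomethyl H3K9 antibody plus donor/acceptor beads, 10 min dark.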
Of the large screens only hits and unclear results are named; the others gave an inactive call. Sampled rows, rich in hits. Any-hit rate of the full collection: about 10%. Unless noted, calls come from the whole dose curve; as a rule, active = well fitted inhibition curve with a large enough effect; inconclusive = small, poorly fitted or top-dose-only effect; inactive = no such curve, though single readings can be large or run the other way.

Cc1ccc(NC(=O)C(=O)NCC(c2cccnc2)N2CCN(c3ccccc3F)CC2)cc1Cl (stereo not drawn)	none (no result: Six1-Eya2 blk, CtBP-E1A inh)
CCCN1C(=O)/C(=C\C=C2/C=CN(CC)c3ccccc32)SC1=S	BAZ2B block inconclusive, JMJD2A Tudor inconclusive, HP1b chromo inh inconclusive, G9a block 7.9µM
Cc1ccc(N(CC(=O)N=Nc2c(O)[nH]c3ccccc23)S(C)(=O)=O)c(C)c1	JMJD2A Tudor inconclusive
O=C(NC1CC(=O)N(c2ccc(F)cc2)C1)C(c1ccccc1)c1ccccc1 (stereo not drawn)	none (no result: Six1-Eya2 blk, CtBP-E1A inh)
c1ccc(C(c2nnnn2Cc2cccs2)N2CCN(C3CCCC3)CC2)cc1 (stereo not drawn)	G9a block 45µM
CCOc1ccc(NC(=O)c2c(NCc3cc(OC)c(OC)cc3OC)sc3c2CCCC3)cc1	BAZ2B block 25µM, JMJD2A Tudor 25µM, HP1b chromo inh inconclusive, G9a block 13µM (no result: Six1-Eya2 blk, CtBP-E1A inh)
COc1cc(CCC(=O)NCc2ccc3c(c2)CCN3C(=O)c2cccc(C)c2)cc(OC)c1OC	none (no result: Six1-Eya2 blk, CtBP-E1A inh)
COc1ccc(S(=O)(=O)NCCc2sc(C)nc2C)cc1F	none (no result: Six1-Eya2 blk, CtBP-E1A inh)
CC(C)(C)c1ccc(C(=O)NC(=S)NNC(=O)COc2ccccc2)cc1	BAZ2B block inconclusive, JMJD2A Tudor inconclusive, G9a block 25µM
Cc1ccc(C2=NN(C(=O)CCC(=O)O)C(c3cn(-c4ccccc4)nc3-c3ccc(C)cc3)C2)cc1 (stereo not drawn)	JMJD2A Tudor 50µM, G9a block inconclusive (no result: BAZ2B block)
Cc1ccc(S(=O)(=O)CC(=O)Nc2nc3c(C)cc(C)cc3s2)cc1	none (no result: Six1-Eya2 blk, CtBP-E1A inh)
CCOc1nc(NCCO)nc(NCCC2=CCCCC2)n1	none
O=[N+]([O-])c1ccccc1N/N=C/c1cccc(O)c1O	BAZ2B block inconclusive, G9a block inconclusive
Cc1ccc(OCCCCN(C)Cc2ccccc2)c(Br)c1	JMJD2A Tudor inconclusive, HP1b chromo inh inconclusive, G9a block 11µM
CCOc1ccc(NC(=O)c2cn3c4c(ccc(Cl)c4c2=O)OC(C)C3)cc1 (stereo not drawn)	none (no result: Six1-Eya2 blk, CtBP-E1A inh)
COc1ccc(-c2nc3scc(CCNC(=O)c4cccc(Br)c4)n3n2)cc1	none (no result: Six1-Eya2 blk, CtBP-E1A inh)
Cc1ccc(CSc2nnc([C@@H](N)C(C)C)o2)cc1	none (no result: Six1-Eya2 blk, CtBP-E1A inh)
O=C1/C(=C/c2ccco2)N=C(N2CCCCC2)N1c1ccccc1	BAZ2B block 79µM, G9a block inconclusive
CCn1c(=O)c2cc(C(=O)N(CC(C)C)CC(C)C)sc2c2ccccc21	none (no result: Six1-Eya2 blk, CtBP-E1A inh)
CN(C(=O)CSc1nnc(-c2ccc([N+](=O)[O-])cc2)o1)c1ccccc1	none (no result: Six1-Eya2 blk, CtBP-E1A inh)
Cc1cc2cc(CNC(=O)Nc3ccccc3)ccc2n1C	Six1-Eya2 blk inconclusive, JMJD2A Tudor inconclusive, HP1b chromo inh inconclusive, G9a block 32µM
CC(=O)c1cccc(S(=O)(=O)Nc2ccc(N3CCOCC3)cc2)c1	G9a block 50µM
O=C(NCc1ccccc1Cl)c1cc(=O)[nH]c2ccc(S(=O)(=O)N3CCCCC3)cc12	none (no result: Six1-Eya2 blk, CtBP-E1A inh)
COc1cc(O)c(C(CCN2CCOCC2)c2ccc3c(c2)OCO3)c(OC)c1 (stereo not drawn)	JMJD2A Tudor inconclusive
C(=NN1CCCCCC1)c1ccc2c(c1)OCO2	JMJD2A Tudor 50.1µM, HP1b chromo inh inconclusive (no result: BAZ2B block, G9a block)
COc1ccc(/C=C2\CN(Cc3ccccc3)C/C(=C\c3ccc(OC)cc3OC)C2=O)c(OC)c1	BAZ2B block 25µM, JMJD2A Tudor inconclusive, HP1b chromo inh inconclusive, G9a block 14µM
Nc1nc(=S)c2ncn(C3CCCCC3)c2[nH]1	Six1-Eya2 blk inconclusive, JMJD2A Tudor inconclusive (no result: BAZ2B block, G9a block)
CCCCN(C)C(=O)c1nc2ccccn2c1CN1CCC[C@H]1C(=O)OC	JMJD2A Tudor 40µM
COc1ccc(C)c2sc(NC(=O)c3ccc(S(=O)(=O)N4CCCCC4)cc3)nc12	G9a block inconclusive (no result: Six1-Eya2 blk, CtBP-E1A inh)
Cc1cc(C)c(OCCCCN(C)Cc2ccccc2)c(C)c1	Six1-Eya2 blk inconclusive, BAZ2B block inconclusive, JMJD2A Tudor 7.1µM, HP1b chromo inh inconclusive, G9a block 1.3µM (no result: CtBP-E1A inh)
CCCCCCOC1(c2ccccc2)OC(=O)c2ccccc21 (stereo not drawn)	none
Cc1ccc(CNC(=O)c2ccc(-n3cccc3)cc2)cc1	Six1-Eya2 blk inconclusive, BAZ2B block 25µM, JMJD2A Tudor 40µM, HP1b chromo inh 22µM, G9a block inconclusive
